Assay outcomes as filed in PubChem.
Rows were chosen to be rich in hits. Some 1.3% of all compounds tested hit in one or more screens of this group.
EPAC1 ag = EPAC1 (human) agonism. EPAC1 agonist qHTS, biochemical assay; response scale: 100% = response to 6.5 mM cAMP. Potency, µM (series often up to 154 µM), for inactives: at the highest dose activation, hits mostly activators. 0.073% of 360,000 active; further: nearly all actives have a fitted effect of over 60% in size
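Nucleotide exchange by EPAC1 (100 nM) on Rap1B–BODIPY-GDP (250 nM) in the presence of 50 uM GDP is tracked fluorescently at 480/540 nm over 30 min. Signals are normalized to a 6.5 mM cAMP control.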
EPAC1 antagonist = antagonists of human EPAC1; AID 720709; O95398; EPAC1 GEF assay, Rap1b-BODIPY-GDP exchange fluorescence; 0.14% of 360,000 active; Potency, µM (highest dose often 115 µM), without a hit: top-dose activity change, negative = inhibition, hits mostly inhibitors;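 further: plate controls were vehicle for no effect and positive control for full effect; nearly all actives have a fitted effect of over 50% in size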
USP1-UAF1 inh = USP1/UAF1 (human) deubiquitinase inhibition; recombinant USP1/UAF1, Ub-Rhodamine cleavage fluorescence; Potency, µM (titrated, usually from 57.1 µM), for the others: top-dose activity change, negative = inhibition, actives largely listed as inhibitors; 0.23% of 390,000 active; O94782; further: on the % scale 0 is the no-effect control and ±100 the full control effect; nearly all actives have a fitted effect of over 60% in size
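1 nM enzyme complex + cpd, 15 min RT; start with Ub-Rho 150nM final; kinetic fluorescence ex 480/em 540, 6 reads q60 s. Buffer 50mM HEPES pH 7.8, 0.5mM EDTA, 0.1 mg/ml BSA, 1mM TCEP, 0.01% Tween-20.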
EPAC2 ag = EPAC2 (human) agonism; Potency, µM (doses to about 154 µM), for the others: top-dose activation, actives largely listed as activators; EPAC2 activation, biochemical qHTS; response scale: 100% = 6.5 mM cAMP response; Q8WZA2; AID 720711; 0.079% of 360,000 active; further: nearly all actives have a fitted effect of over 50% in size
Target sequence (Q8WZA2 whole entry, looked up): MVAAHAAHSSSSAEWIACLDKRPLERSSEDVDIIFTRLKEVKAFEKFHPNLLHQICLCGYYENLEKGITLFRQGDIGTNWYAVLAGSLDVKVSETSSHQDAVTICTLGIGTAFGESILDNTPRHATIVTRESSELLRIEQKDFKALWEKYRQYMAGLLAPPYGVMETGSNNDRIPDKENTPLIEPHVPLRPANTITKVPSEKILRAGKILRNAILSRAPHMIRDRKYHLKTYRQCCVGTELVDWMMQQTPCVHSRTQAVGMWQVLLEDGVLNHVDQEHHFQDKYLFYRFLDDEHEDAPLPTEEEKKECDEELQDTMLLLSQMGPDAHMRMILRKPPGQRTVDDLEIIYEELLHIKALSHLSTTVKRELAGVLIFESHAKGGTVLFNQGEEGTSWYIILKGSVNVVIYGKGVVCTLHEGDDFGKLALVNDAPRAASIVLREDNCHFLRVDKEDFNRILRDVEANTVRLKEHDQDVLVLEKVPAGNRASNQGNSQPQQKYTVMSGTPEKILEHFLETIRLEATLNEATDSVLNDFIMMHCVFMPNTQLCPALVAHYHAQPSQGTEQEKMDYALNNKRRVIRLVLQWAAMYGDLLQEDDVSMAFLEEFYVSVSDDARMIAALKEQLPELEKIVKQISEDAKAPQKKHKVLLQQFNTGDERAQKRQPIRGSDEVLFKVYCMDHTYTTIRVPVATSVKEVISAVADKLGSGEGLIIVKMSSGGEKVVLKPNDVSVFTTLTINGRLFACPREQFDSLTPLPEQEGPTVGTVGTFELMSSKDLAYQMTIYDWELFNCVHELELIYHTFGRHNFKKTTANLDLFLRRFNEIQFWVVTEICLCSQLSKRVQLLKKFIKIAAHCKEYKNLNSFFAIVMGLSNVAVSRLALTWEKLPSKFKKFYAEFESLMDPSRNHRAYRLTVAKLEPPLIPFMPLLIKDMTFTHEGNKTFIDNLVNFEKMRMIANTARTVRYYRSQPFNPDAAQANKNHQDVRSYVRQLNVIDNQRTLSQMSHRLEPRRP
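Compounds were titrated in qHTS against a Rap1B-BODIPY-GDP (250 nM) complex with EPAC2 (100 nM) and GDP (50 uM). BODIPY-GDP release tracked at 480/540 nm over 30 min at room temperature, normalized to 6.5 mM cAMP.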
EPAC2 antagonist = blocks human EPAC2 exchange factor. EPAC2 GEF exchange of Rap1B-BODIPY-GDP, fluorescence. 0.18% of 360,000 active. Potency, µM (titrated, usually from 114 µM), inactives show top-dose activity, negative = inhibition, actives largely listed as inhibitors. AID 720708; further: on the % scale 0 is the no-effect control and ±100 the full control effect; nearly all actives have a fitted effect of over 45% in size
12-LOX inh = ALOX12 (human) lipoxygenase inhibition; 1.1% of 580,000 active; AID 1671190; Potency, µM (highest dose often 108 µM), without a hit: at the highest dose activity change, negative = inhibition, actives largely listed as inhibitors; purified 12hLO, xylenol orange hydroperoxide absorbance; P18054; further: on the % scale 0 is the no-effect control and ±100 the full control effect
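Purified human 12hLO at 150 nM in 25 mM Hepes, 0.01% Triton X-100, pH 7.0, preincubated 15 min at room temperature with compound. Reaction started with 40 uM arachidonic acid, 30 min at room temperature. Hydroperoxide measured by Fe-xylenol orange, 573/405 nm absorbance ratio.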
* hit, by the source's call; ? = inconclusive; . = not tested or not shown; ! = a repeat was not active; [ ] = remark or other dose. The call rests on the fitted dose curve; in most records, active means well fitted curve in the direction sought with a large enough effect; inconclusive means small, poorly fitted or top-dose-only effect, or another doubt; inactive means no such curve, though single readings can be large; an effect the other way counts as inactive or inconclusive. Potency means the concentration at half of the fitted maximal effect.

SMILES	EPAC1 ag	EPAC1 antagonist	USP1-UAF1 inh	EPAC2 ag	EPAC2 antagonist	12-LOX inh
Cc1cc(C)cc(Oc2coc3c(CN(C)C)c(O)ccc3c2=O)c1	0%	2%	-2%	9%	7%	6.3µM*
C=CCn1cc(CN(Cc2ccco2)Cc2cccs2)c(C)n1	.	.	.	.	.	13µM*
CC(C)CCOC(=O)CC(C)C	.	.	.	.	.	-4%[176 µM]
O=[N+]([O-])c1ccc(S(=O)(=O)NCC(c2ccco2)N2CCc3ccccc3C2)cc1 (centres undefined)	5%	-22%	-12%	18%	-13%	14µM*
O=C1C=C(Nc2ccccc2O)c2ccccc2C1=O	-5%	-23%	18µM*	-3%	-1%	-19%
C=CCc1cccc(CNc2nc3ccccc3n2CCN2CCOCC2)c1O	-9%	-13%	-4%	-4%	-21%	20%
c1ccc(-c2nc(NCc3ccco3)c3oc4ccccc4c3n2)cc1	0%	-11%	-8%	6%	-17%	7.1µM*
COc1ccc(-c2ccc(CCC(=O)O)o2)cc1	3%	-10%	-13%	3%	22%	?
CCOCc1cc(CN2CCN(c3ccccc3OC)CC2)c(O)c2ncccc12	.	.	-3%	.	.	?
COc1cc2c(c(OC)c1OC)C(c1ccc3c(c1)OCO3)CC(=O)O2 (centres undefined)	4%	-1%	-18%	12%	40µM*	-20%
COc1ccc(Cl)cc1Nc1ccc2cc(S(=O)(=O)N3CCCCC3)ccc2n1	.	.	-17%	.	.	50µM*
Cc1cccc(/C=C/C(=O)NCCc2ccccn2)c1	.	.	.	.	.	52%
S=C(NCCN1CCOCC1)N1CCN(c2cccc(Cl)c2)CC1	0%	-29%	2%	6%	-12%	5.6µM*
COc1ccc(-c2cn3c(n2)CO[C@@H](CNS(C)(=O)=O)C3)cc1	.	.	.	.	.	29%[176 µM]
C/C(=N\NC(=S)NCc1ccccc1)c1ccc2c(c1)OCCO2	4%	-20%	-21%	16%	4%	35µM*
C/C(=N\NC(=S)Nc1ccc(F)cc1)c1ccc2c(c1)OCCO2	16%	-25%	-4%	21%	-7%	35µM*
CCN(CC)S(=O)(=O)c1ccc(N/N=C/c2ccc(C)s2)c([N+](=O)[O-])c1	.	.	.	.	.	-1%
Cc1ccc(N/N=C(\C#N)C(N)=S)cc1C	8%	3%	-23%	11%	-2%	2µM*
CCOc1cc(-c2ccc(C)cc2)nc2ccc(C(=O)NCCCN(CC)CC)cc12	.	.	.	.	.	10%
CCN(CC)CCN(C(=O)c1ccc2c(c1)OCCO2)c1nc2cc(C)cc(C)c2s1	4%	-2%	-18%	14%	-20%	?
O=c1oc2ccccc2nc1/C=C(O)/C=C\c1ccccc1	5%	-5%	?	63µM*	27%	-3%
CC(C)(C)NC(=O)C(c1cc2ccccc2o1)n1c(=O)c(-c2ccco2)nc2ccccc21 (centres undefined)	-5%	-24%	.	-1%	-9%	?
O=C1C=C(O)c2c(O)cc(O)c(O)c2C1=O	-22%	?	-23%	-2%	7%	?
CCC1(c2ccccc2)NC(=S)N(c2cccc(C)c2C)N1 (centres undefined)	-4%	-18%	-19%	-5%	9%	25µM*
CC(C)C(=O)Nc1ccc(NC(=O)c2cccs2)cn1	6%	5%	-12%	6%	0%	45µM*
SMILES	EPAC1 ag	EPAC1 antagonist	USP1-UAF1 inh	EPAC2 ag	EPAC2 antagonist	12-LOX inh
CC1(c2ccccc2)N(Cc2ccccc2)C(=O)OC12CCN(Cc1c[nH]c3ccccc13)CC2 (centres undefined)	.	.	.	.	.	45µM*
Cc1ccc(-n2nc3ccc(N)cc3n2)cc1Cl	3%	-1%	-6%	11%	1%	0%
O=C(C1CCCN(Cc2ccc(Cl)cc2)C1)N1CCCCC1 (centres undefined)	10%	1%	-29%	7%	3%	0.63µM*
COc1cc(Cl)cc(C(c2c(C(=O)O)[nH]c3ccccc23)c2c(C(=O)O)[nH]c3ccccc23)c1O	-1%	-22%	?	2%	-4%	16µM*
Cc1ccccc1C(=O)Nc1c(NC2CCCC2)c2ccccc2oc1=O	.	.	.	.	.	33%
O=C(CNc1ccc(Br)cc1F)N(C1CCCCC1)C1CCS(=O)(=O)C1 (centres undefined)	.	.	.	.	.	-8%
CCN(Cc1cccc(F)c1)C(=O)COc1ccc2ccc(=O)oc2c1	.	.	.	.	.	-19%
O=C(c1cc(O)c(O)c([N+](=O)[O-])c1)c1ccccc1F	-8%	-18%	9%	2%	1%	?
CN1c2ccccc2C(C)(C)C12C=Nc1c(cc(N3CCOCC3)c3ccccc13)O2 (centres undefined)	10%	89µM*	?	4%	-25%	?
CC(C)c1nc2sc3c(=O)[nH]c(=S)[nH]c3c2c2c1CCCC2	0%	-1%	-22%	-8%	-19%	25µM*
O=C1N=C(N2CCOCC2)SC1=Cc1ccco1	-6%	5%	?	3%	-3%	?
COC(=O)c1sc(S(=O)(=O)Nc2cc(F)ccc2C)c(C(=O)OC)c1C	.	.	.	.	.	-6%
Cc1nn2c(c1-c1ccccc1C(C)C)N(CCC(C)C)CCC2	.	.	.	.	.	50µM*
CC(C)C(NC(=O)COc1ccc2ccccc2c1)C(=O)N/N=C/C=C/c1ccccc1 (centres undefined)	8%	7%	-4%	-4%	2%	8.9µM*
OC12CC3CC(C1)CC(NCc1ccco1)(C3)C2	.	.	.	.	.	-4%
COc1ccc(/C=C2\Oc3cc(OS(C)(=O)=O)ccc3C2=O)cc1OC	.	.	.	.	.	-62%
O=C(NCCn1cccc1-c1nc(-c2ccc3c(c2)OCO3)no1)c1ccc(Cl)cc1	.	.	.	.	.	13µM*
CCOC(=O)N1CCC(N2CCN(c3cc(C)ccc3C)CC2)CC1	-2%	18%	-4%	3%	14%	6.3µM*
COc1ccc(/C=N/Nc2ccc(C(=O)O)cc2)cc1Br	4%	5%	-33%	-1%	56µM*	?
COc1ccc(/C=C2\SC(=S)N(CCC(=O)Nc3ccccc3C(=O)O)C2=O)cc1	-2%	-8%	-18%	-2%	-26%	0%
CC(=O)Nc1ccc(S(=O)(=O)N2CCN(C(=O)C3COc4ccccc4O3)CC2)cc1 (centres undefined)	7%	-4%	-14%	14%	-1%	0%
COc1ccc(N=C2NC(=O)S/C2=C\c2ccc(N(C)C)cc2)cc1	?	-4%	25µM*	11%	3%	1%
CCN(/C=N/c1sc2c(c1C#N)CCCCC2)CC	18%	-7%	-14%	15%	-8%	45µM*
